# Source: PubChem BioAssay (NCI)
# This is part of a sample that, as a whole, favours compounds with a hit. Of some 83,000 tested, about 20% had one in any assay.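 Each cell line was grown in a 96-well plate and treated with one concentration of compound for 48 hours. Values below 10 were considered active.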 Unmarked numbers belong to inactive results. The source made the active and inactive calls.
# Test system: HL-60(TB) leukemia
# Experiment: NCI-60 one-dose screen, 48 h (100 = growth as untreated, 0 = no growth, -100 = all killed)
# Conditions: 10 µM unless noted
row,SMILES,growth
1,CCOC(=O)c1c(O)cc(-c2ccccc2)cc1-c1sc(N(C)Cc2ccccc2)nc1Cl,100%
2,COc1cc(C2CC(c3ccccc3)=NN2C=O)ccc1Oc1nc2c(c(=O)n(C)c(=O)n2C)n1C (stereo not given),101%
3,NNC(=O)C1CC2c3ccccc3C1c1ccccc12 (stereo not given),113%
4,COc1ccc(-c2cc(C(=O)N3N=C(c4ccc(N)cc4)CC3c3ccc(OC)cc3)c3cc(OC)ccc3n2)cc1 (stereo not given),-7.72% (active)
5,O=C1Nc2ccccc2/C1=C/c1nc2ccccc2c(=O)[nH]1,102%
6,S=c1nc(-c2ccccc2)oc(=NC2CCCCC2)n1C1CCCCC1,-36.5% (active)
7,Cc1cnc(NC(=O)Nc2cc(Br)c(C)cc2OC[C@@H]2CNCCO2)cn1,-25.3% (active)
8,CC1=C([Se]CC(OC(=O)[C@@H](CO)NC(=O)OC(C)(C)C)C(=O)NC(C)(C)C)C(=O)c2ccccc2C1=O (stereo not given in full),-36.2% (active)
9,Cc1cc(Nc2nc(N3CCOCC3)nc3ccccc23)n[nH]1,63.1%
10,CC(=O)n1c(/C(C#N)=C/c2ccc(N(C)C)cc2)cc2ccccc21,10.5%
11,COc1cc(-c2cc(/C=C3\C(=O)Nc4cc(Cl)ccc43)[nH]n2)cc(OC)c1OC,-34.9% (active)
12,Cc1cc(C(C)(C)C)cc(C)c1CC1=NCCN1,102%
13,O=[N+]([O-])c1ccc(-c2cc3c(Nc4ccc(Sc5nc6ccccc6s5)c(Cl)c4)ncnc3s2)cc1,21.6%
14,Clc1ccc2c(NCCNc3nc(Cl)nc4ccccc34)ccnc2c1,-67% (active)
15,O=C(NCCOCCOCCNc1cccc2c1C(=O)N(C1CCCNC1=O)C2=O)c1cc2c(o1)C(=O)c1ccccc1C2=O (stereo not given),-1.81% (active)
16,CCc1ccc(CNc2ccc(N3CCOCC3)c(C(=O)O)c2)cc1,100%
17,CC(C)CSc1oc(-c2ccccc2)nc1S(=O)(=O)c1ccccc1,82%
18,O=c1[nH]c(-c2ccccn2)nc2sc3c(c12)CCCCCC3,10.9%
19,CC(=O)c1ccc(-n2cc(CN3CCN(c4cc5c(cc4F)c(=O)c(C(=O)O)cn5C4CC4)CC3)nn2)cc1,99%
20,CC#Cc1nc(Nc2cc(C)[nH]n2)c2ccccc2n1,4.13% [100 µM] (active)

row,SMILES,growth
1,COc1ccc2c(c1)c(-c1nc(-c3cn(C)c4ncccc34)cs1)cn2CCCN1CCCCC1,4.1% (active)
2,COc1ccc(/C=C/c2nc(Nc3ccc(S(=O)(=O)Nc4cc(C)on4)cc3)c3ccccc3n2)cc1,80.9%
3,O=c1ccc2cc3ccccc3cc2[nH]1,67.7%
4,COc1ccc(C2CC(c3ccccc3)=NN2C(=O)c2cc(OC)c(OC)c(OC)c2)cc1O (stereo not given),-29.3% (active)
5,CCOC(=O)Cn1c(C)c(/C=N/NC(=O)c2cc3c(ccc4ccccc43)o2)c2ccccc21,0.68% (active)
6,CCCCCCN(CCCCCC)c1ccc(/C=C2/SC(=O)NC2=O)c(C)c1,77.1%
7,CCCn1c(=S)sc2c(NNC(C)=O)nc(C)nc21,58.1%
8,O=C(c1nnc(Nc2ccccc2Br)o1)c1c[nH]c2ccccc12,103%
9,COc1ccc(-c2cc(-c3cc(OC)c(OC)c(OC)c3)nc(N3CCOCC3)c2C#N)cc1,51.4%
10,Cc1cc2c3ccc(C)[n+](C)c3ccc2n1C,-5.59% (active)
11,O=C([C@H]1C[C@H]1c1ccc(S(F)(F)(F)(F)F)cc1)N1CCN(c2cc(Cl)ccc2C(F)(F)F)CC1,83.5%
12,CC(C)(C)C(=O)Nc1nc2c(s1)CCc1ccn(S(=O)(=O)c3ccccc3)c1-2,70%
13,COc1cc(NCCCCN=C(N)NC(N)=NC(C)C)c2ncccc2c1,55.9%
14,O=C(N/N=C1\SCC(=O)N1c1ccccc1)c1cc(-c2cc3ccccc3o2)nn1-c1ccccc1,112%
15,COC(=O)Nc1nc2ccc(C3(c4ccc(F)cc4)OCCO3)cc2[nH]1,-25.1% (active)
16,COc1cc(C2=NNC(c3ccc(N(C)C)cc3)C2)cc(OC)c1OC (stereo not given),-33.6% (active)
17,COc1ccc(Cl)cc1NC(=O)c1c(NC(=O)C(F)(F)C(F)(F)F)sc2c1CCCCC2,12.4%
18,COc1cc(-c2nn(-c3ccc(NC(=O)NCCNS(=O)(=O)c4ccc(F)cc4)cc3)cc2-c2ccncc2)ccc1Cl,-9.47% (active)
19,CNC(=O)c1cc(Oc2ccc(NC(=O)Nc3ccc(Cl)c(OC4CCCCC4)c3)c(F)c2)ccn1,82.9%
20,CN1CCN(c2ccc(-c3cnc4c(-c5csc6ccccc56)cnn4c3)cc2)CC1,9.53% (active)
